Only some compounds are listed: those with a hit (about 2.9% of all), similar ones and a draw of the others.
MEKK2 WT-MEK5 = raises or lowers MEK5 binding to wildtype human MEKK2 PB1 domain; binding response (% of control), % at 10 µM; 290,000 tested, 1.1% active; bead flow cytometry, Alexa488-MEK5 binding to MEKK2 WT; actives lie on both sides; Q9Y2U5; in the data active = binding response below about 67% or above about 130%
dFosB activator = enhances mouse delta FosB homodimer DNA binding. purified delta FosB, TAMRA-CDK5 oligo fluorescence polarization; percent of positive-control signal above neutral wells. activation, % at 25 µM. P13346. 340,000 tested, 0.99% active;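 active = mean activation above about 17%, with every replicate also reaching it, limit read from the data, passing the limit was not always enough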
DNA FID counter = counter-screen for HCV NS3 helicase inhibitors: DNA intercalator displacement; 290,000 tested, 0.17% active; inhibition, % at 7.9 µM; DNA fluorescent intercalator displacement, fluorescence; in the data active = inhibition above about 37%;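 note: 0% = vehicle and 100% = reference compound; higher means more ethidium bromide displaced from hairpin DNA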
MEKK2mut PB1 HTS = signal of MEK5 binding to mutant human MEKK2 PB1 domain | bead flow cytometry, Alexa488-MEK5 binding to MEKK2 mutant | percent response, % at 10 µM | 290,000 tested, 0.35% active | AID 1530; in the data active = percent response above about 24%, passing the limit was not always enough
MEKK3 PB1 HTS = raises or lowers MEK5 binding to the human MEKK3 PB1 domain | 290,000 tested, 1.4% active | bead-based flow cytometry, Alexa488-MEK5 binding to MEKK3; actives lie on both sides; 0 = blocked by unlabeled MEK5, 100 = vehicle | AID 1529 | Q99759 | binding response (% of control), % at 10 µM;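 active = binding response more than 3 SD above or below the average of its plate-row segment, actives on both sides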;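 note: Alexa488 bead fluorescence after subtracting the streptavidin-only scavenger bead signal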
Target sequence (Q99759 whole entry, looked up, the tested form may be a part): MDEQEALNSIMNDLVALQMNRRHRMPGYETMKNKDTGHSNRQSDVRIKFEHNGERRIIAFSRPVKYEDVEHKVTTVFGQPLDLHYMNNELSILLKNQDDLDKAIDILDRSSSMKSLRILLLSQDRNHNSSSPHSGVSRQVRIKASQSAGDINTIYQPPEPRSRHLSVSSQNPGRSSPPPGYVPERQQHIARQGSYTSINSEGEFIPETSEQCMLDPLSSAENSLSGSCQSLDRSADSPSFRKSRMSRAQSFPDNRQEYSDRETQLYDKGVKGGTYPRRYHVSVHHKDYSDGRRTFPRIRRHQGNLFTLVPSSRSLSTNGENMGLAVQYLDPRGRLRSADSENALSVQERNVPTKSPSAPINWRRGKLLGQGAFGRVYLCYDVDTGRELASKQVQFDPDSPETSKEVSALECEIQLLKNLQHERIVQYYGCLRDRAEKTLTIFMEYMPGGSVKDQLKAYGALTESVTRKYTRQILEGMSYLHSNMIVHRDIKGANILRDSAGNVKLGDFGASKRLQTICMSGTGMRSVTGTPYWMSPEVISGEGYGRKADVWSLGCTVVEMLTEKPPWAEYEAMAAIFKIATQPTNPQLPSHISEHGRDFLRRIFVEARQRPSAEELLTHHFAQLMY
MEKK2wt confirm = raises or lowers MEK5 binding to wildtype human MEKK2, retest; shares compounds with MEKK3 PB1 HTS; bead flow cytometry, Alexa488-MEK5 binding to MEKK2 WT; actives lie on both sides; binding response (% of control), % at 10 µM; 5,900 tested, 2.4% active; AID 1892; in the data active = binding response below about 16% or above about 210%; inactive = in between
MEKK2mut confirm = signal of MEK5 binding to mutant human MEKK2, retest. shares compounds with MEKK3 PB1 HTS. bead flow cytometry, Alexa488-MEK5 binding to MEKK2 mutant. percent response, % at 10 µM. 5,900 tested, 2% active. AID 1893; in the data active = percent response mostly above about 71%, no sharp cut-off; inactive = mostly below about 38%;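 note: higher means compound restores mutant binding toward wildtype level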
MEKK3-MEK5 inh = confirmation of inhibitors of MEK5 binding to human MEKK3; binding response (% of control), % at 10 µM; bead flow cytometry, Alexa488-MEK5 binding to MEKK3; stronger effect = lower value; 5,900 tested, 1.8% active; shares compounds with MEKK3 PB1 HTS;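 active = binding response below 72% of control, or above a set upper limit, though filed actives all read lower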;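 note: 100% = DMSO only wells and 0% = binding blocked by excess unlabeled MEK5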
* hit, by the source's call; [ ] = remark or other dose.

For Cc1ccc2c(c1)c1c(n2CC(O)Cn2c(C)nc3ccccc32)CCCC1 (stereo unspecified) the results were MEKK2 WT-MEK5 133, dFosB activator 5, DNA FID counter -5, MEKK2mut PB1 HTS 27*, MEKK3 PB1 HTS 108, MEKK2wt confirm 123, MEKK2mut confirm 14 and MEKK3-MEK5 inh 105.
`CCc1nc(N2CCN(C(=S)NCCCOC)CC2)c2c3c(sc2n1)CCCC3` gave MEKK2 WT-MEK5 109, dFosB activator -8, DNA FID counter -40, MEKK2mut PB1 HTS 7 and MEKK3 PB1 HTS 105.
For Clc1nc(Oc2ccccc2)nc(-c2cn(-c3ccccc3)c3ccccc23)n1 the results were MEKK2 WT-MEK5 97, dFosB activator -7, DNA FID counter 1, MEKK2mut PB1 HTS 1 and MEKK3 PB1 HTS 99.
Cc1ccc2nc(/C(C#N)=C\c3ccc([N+](=O)[O-])o3)[nH]c2c1 was read as MEKK2 WT-MEK5 77, dFosB activator -2, DNA FID counter 6, MEKK2mut PB1 HTS -10, MEKK3 PB1 HTS 70*[inhibitor], MEKK2wt confirm 96, MEKK2mut confirm -3 and MEKK3-MEK5 inh 98.
`COc1ccccc1CNC(=O)COC(=O)Cn1cnc2ccccc21` gave MEKK2 WT-MEK5 124, dFosB activator -6, DNA FID counter -3, MEKK2mut PB1 HTS 3 and MEKK3 PB1 HTS 107.
`CCC(Sc1nnc(C)c(=O)[nH]1)C(=O)Nc1cccc2ccccc12` (stereo unspecified) gave MEKK2 WT-MEK5 103, dFosB activator -1, DNA FID counter -9, MEKK2mut PB1 HTS 1 and MEKK3 PB1 HTS 101.
`CC1(C)CC(O)(CNCc2ccc3c(c2)OCO3)CCO1` (stereo unspecified) gave MEKK2 WT-MEK5 3.0*[inhibitor], dFosB activator 6, DNA FID counter 1, MEKK2mut PB1 HTS -14, MEKK3 PB1 HTS 2.0*[inhibitor], MEKK2wt confirm 94, MEKK2mut confirm -7 and MEKK3-MEK5 inh 94.
Screening Cc1cc(C(=O)c2cnc(/N=C/N(C)C)s2)cc(C)c1O returned MEKK2 WT-MEK5 0.0*[inhibitor], dFosB activator -7, DNA FID counter 0, MEKK2mut PB1 HTS -17, MEKK3 PB1 HTS 0.0*[inhibitor], MEKK2wt confirm 109, MEKK2mut confirm 4 and MEKK3-MEK5 inh 104.
Screening CC(C)CCNc1nc(-c2ccco2)c2c(c1C#N)CCCC2 returned MEKK2 WT-MEK5 100, dFosB activator -11, DNA FID counter -6, MEKK2mut PB1 HTS 2 and MEKK3 PB1 HTS 100.
Screening O=C(CSc1nnc(NC(=O)c2ccco2)s1)Nc1cccc(F)c1 returned MEKK2 WT-MEK5 103, dFosB activator inconclusive, DNA FID counter 1, MEKK2mut PB1 HTS 5 and MEKK3 PB1 HTS 99.
Screening CCN(CC)CCC(c1ccc2c(c1)OCO2)c1c(O)cc(OC)cc1OC (stereo unspecified) returned MEKK2 WT-MEK5 150*, dFosB activator -7, MEKK2mut PB1 HTS 12, MEKK3 PB1 HTS 119, MEKK2wt confirm 116, MEKK2mut confirm 3 and MEKK3-MEK5 inh 105.
`COc1cccc(CC2(CO)CCCN(Cc3ccc(C)s3)C2)c1` (stereo unspecified) gave MEKK2 WT-MEK5 109, dFosB activator -8, DNA FID counter 11, MEKK2mut PB1 HTS 1 and MEKK3 PB1 HTS 104.
N#Cc1ccccc1S(=O)(=O)N1CCN(C(=O)C2CCCC2)CC1 was read as MEKK2 WT-MEK5 99, dFosB activator -6, DNA FID counter -4, MEKK2mut PB1 HTS 2 and MEKK3 PB1 HTS 97.
For CCOc1ccc(Nc2nc(N3CCCCC3)nc(N3CCCCC3)n2)cc1 the results were MEKK2 WT-MEK5 87, dFosB activator -8, DNA FID counter -3, MEKK2mut PB1 HTS -7, MEKK3 PB1 HTS 78*[inhibitor], MEKK2wt confirm 114, MEKK2mut confirm 11 and MEKK3-MEK5 inh 108.
c1ccc(CSc2ccc(-c3cccs3)nn2)cc1 was read as MEKK2 WT-MEK5 106, dFosB activator -4, DNA FID counter -4, MEKK2mut PB1 HTS 1, MEKK3 PB1 HTS 129*, MEKK2wt confirm 94, MEKK2mut confirm -1 and MEKK3-MEK5 inh 92.
CCOCCCNC(=O)C1CCN(C(=O)N(C)C)CC1 was read as MEKK2 WT-MEK5 100, dFosB activator -5, DNA FID counter 5, MEKK2mut PB1 HTS 4 and MEKK3 PB1 HTS 100.
CCN(CC)c1ccc(/C=N/Nc2ccccc2)c(O)c1 was read as MEKK2 WT-MEK5 136*, dFosB activator -12, DNA FID counter -3, MEKK2mut PB1 HTS 13, MEKK3 PB1 HTS 106, MEKK2wt confirm 102, MEKK2mut confirm 0 and MEKK3-MEK5 inh 105.
CCOC(=O)C(NC(=O)CCl)(Nc1sc(C)c(CC)c1C#N)C(F)(F)F (stereo unspecified) was read as MEKK2 WT-MEK5 109, dFosB activator -12, DNA FID counter -5, MEKK2mut PB1 HTS 3, MEKK3 PB1 HTS 147*, MEKK2wt confirm 99, MEKK2mut confirm 1 and MEKK3-MEK5 inh 98.
`COc1ccc(N2CCN(CCCNC(=O)C3CCC(CNc4nc(=S)[nH]c5ccccc45)CC3)CC2)cc1` (stereo unspecified) gave MEKK2 WT-MEK5 132, dFosB activator -1, DNA FID counter 16, MEKK2mut PB1 HTS -2 and MEKK3 PB1 HTS 103.
Screening CCCCSc1cc(=O)[nH]c(N)n1 returned MEKK2 WT-MEK5 81, dFosB activator -3, DNA FID counter 1, MEKK2mut PB1 HTS -20, MEKK3 PB1 HTS 70*[inhibitor], MEKK2wt confirm 101, MEKK2mut confirm -4 and MEKK3-MEK5 inh 106.
`COCc1cc(C)nc(SCC(=O)N2CCC(C)CC2)c1C#N` gave MEKK2 WT-MEK5 8.0*[inhibitor], dFosB activator -5, DNA FID counter -25, MEKK2mut PB1 HTS -37, MEKK3 PB1 HTS 6.0*[inhibitor], MEKK2wt confirm 112, MEKK2mut confirm 7 and MEKK3-MEK5 inh 106.
Screening O=c1c(Cl)c(N2CCN(c3ccc(F)cc3)CC2)cnn1C12CC3CC(CC(C3)C1)C2 returned MEKK2 WT-MEK5 100, dFosB activator -1, DNA FID counter -34, MEKK2mut PB1 HTS 0, MEKK3 PB1 HTS 148*, MEKK2wt confirm 119, MEKK2mut confirm 18 and MEKK3-MEK5 inh 110.
O=C(Cc1cccc(NC(=O)C2CCCN(C(=O)C3CCCCC3)C2)c1)Nc1cccc(C(=O)N2CCOCC2)c1 (stereo unspecified) was read as dFosB activator -2.
CCOC(=O)/C(C#N)=C/C1=C(N2CCOCC2)C(C)(C)OCC1 was read as MEKK2 WT-MEK5 99, dFosB activator 2, DNA FID counter -9, MEKK2mut PB1 HTS 4 and MEKK3 PB1 HTS 99.

Screening data as filed in PubChem BioAssay.
